Several values for one entry are separate records, joined by “and”; a condition that tells them apart may be missing. Equal values may be shown once. Among all 310,000 compounds or so, about 17,000 (5.5%) were called active. Roughly 11% stayed inconclusive and do not appear here. Calls come from the whole dose curve; as a rule, active = well fitted inhibition curve with a large enough effect; inconclusive = small, poorly fitted or top-dose-only effect, or effect the other way; inactive = no such curve, though single readings can be large or run the other way. The full list was thinned out, with actives kept by preference. The source holds several records for some structures; these can differ, active in one and inactive in another.
Molecular target: Nuclear receptor ROR-gamma (Mus musculus) (UniProt P51450)
Test: qHTS for inhibitors of ROR gamma transcriptional activity; note: nearly all actives have a fitted effect of over 60% in size
Conditions: Drosophila S2 Gal4-RORgamma UAS-luciferase reporter, 20 h; series mostly up to 53.6 µM; activity change, negative = inhibition: at the top concentration
Summary of the method: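 In this cell-based reporter format, copper sulfate (700 uM final) drives Gal4–ROR gamma fusion expression from a metallothionein promoter in Drosophila Schneider cells; compounds preincubated 1 hr, reporter read after 20 hr at ambient temperature.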
% is set by controls: 0 for no effect and ±100 for the full control effect; potency is the fitted concentration of half-maximal effect.

Chain of Nuclear receptor ROR-gamma (Mus musculus) (P51450 whole entry, looked up): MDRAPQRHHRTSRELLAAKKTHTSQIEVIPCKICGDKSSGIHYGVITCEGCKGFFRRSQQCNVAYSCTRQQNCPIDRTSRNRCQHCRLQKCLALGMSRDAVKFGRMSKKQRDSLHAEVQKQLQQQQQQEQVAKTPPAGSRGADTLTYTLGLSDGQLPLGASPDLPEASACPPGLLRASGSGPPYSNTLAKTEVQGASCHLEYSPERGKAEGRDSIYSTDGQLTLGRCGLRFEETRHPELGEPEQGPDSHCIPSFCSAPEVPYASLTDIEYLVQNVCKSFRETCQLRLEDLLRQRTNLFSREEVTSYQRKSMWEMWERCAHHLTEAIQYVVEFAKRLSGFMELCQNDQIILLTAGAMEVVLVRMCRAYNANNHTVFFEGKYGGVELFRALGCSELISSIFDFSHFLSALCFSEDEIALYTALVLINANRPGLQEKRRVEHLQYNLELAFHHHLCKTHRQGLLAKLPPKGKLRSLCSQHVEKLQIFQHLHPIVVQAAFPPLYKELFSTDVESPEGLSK

Compound	activity change, negative = inhibition	Potency
Cc1ccc2c(C)c(C(=O)N(C)Cc3ccncn3)oc2c1C	-42.7% (inactive)	
Cc1nc(CN(C)C(=O)CC2C(=O)NCCN2Cc2ccc(F)cc2)cs1 (configuration not stated)	-3.13% (inactive)	
CCC(C)c1ccc(NC(=S)N2CCCC2)cc1 (configuration not stated)		8.91 µM (active)
OCCN1CCN(C(=S)c2ccc(-c3ccccc3)cc2)CC1	8.27% (inactive)	
O=C(O)c1ccccc1-c1ccccc1C(=O)NCCc1ccccc1	31.7% (inactive)	
O=C(/C=C/Sc1ncn[nH]1)c1ccc(Cl)cc1		4.47 µM (active)
COc1cc(/C=C(\C#N)c2nc3ccccc3[nH]2)ccc1O	15.4% (inactive)	
CCn1cc(/C=C(\NC(=O)c2ccc(C)cc2)C(=O)NCCN2CCOCC2)c2ccccc21	6.77% (inactive)	
CCCOc1ccc(C(=O)NCCc2ccccc2)cc1		11.2 µM (active)
NNC(=O)CSc1nnc(-c2ccccc2)n1-c1ccccc1	1.72% (inactive)	
CCCn1c(=S)[nH]c2ccc(C(F)(F)F)cc21	15.4% (inactive)	
CCOC(=O)CSc1nnc(CNC(=O)c2cccs2)n1-c1ccccc1	5% (inactive)	
CC1Sc2ccc(S(=O)(=O)CCC(=O)NCc3ccccc3Cl)cc2NC1=O (configuration not stated)	10.1% (inactive)	
COc1cc(NC(=O)C2=C(C)OCCS2)c(Cl)cc1C(=O)NCCN1CCN(C)CC1	-16.1% (inactive)	
O=S(=O)(NC1CCCCC1N1CCCCC1)c1ccc(Cl)cc1 (configuration not stated)	-5.75% (inactive)	
Cc1ccc(S(=O)(=O)N2CCCC(C(=O)N3CCN(C)CC3)C2)cc1 (configuration not stated)	-10.6% (inactive)	
COc1ccc(C(=O)NCc2nnc(SCC(=O)NC3=NCCS3)n2C)cc1	0.365% (inactive)	
COc1ccc(-c2cc(C(=O)N3CCN(Cc4ccc5c(c4)OCO5)CC3)on2)cc1OC	0.905% (inactive)	
CC(=O)C1(C)N(O)C(C)(C)C(c2cccs2)=[N+]1[O-] (configuration not stated)		4.47 µM (active)
NC(=O)C1CC(=O)N(c2ccc(OCC(=O)NCc3ccccc3)cc2)C1 (configuration not stated)	-32.6% (inactive)	
Cn1nccc1NC(=O)Nc1ccc(OC(F)(F)F)cc1	15.9% (inactive)	
CC(C)c1ccc(NC(=O)Cn2ncc3ccccc32)cc1	26.2% (inactive)	
CCc1ccc(CNC(=O)C2CCCN(c3nc4ccccc4o3)C2)cc1 (configuration not stated)	24.5% (inactive)	

Compound	activity change, negative = inhibition	Potency
COc1ccc2oc(C(=O)NCC(Cc3ccccc3)N(C)C)c(C)c2c1 (configuration not stated)	-17.4% (inactive)	
COc1ccccc1-n1nnnc1S(=O)(=O)Cc1ccc(Cl)cc1		11.2 µM (active)
Cn1c(=O)c2c(nc(NCc3ccccc3)n2CC(N)=O)n(C)c1=O	13.7% (inactive)	
CCN1CCN(CCNC(=O)c2ccc3c(c2)NC(=O)/C(=C\c2ccc(OC)c(OC)c2)S3)CC1	0.716% (inactive)	
Cc1ccc(C)c(OCc2cc(C(=O)N3CCN(c4cnccn4)CC3)no2)c1	15.6% (inactive)	
CCOC(=O)COc1nc(C)cc(C(F)(F)F)c1C#N	1.74% (inactive)	
CCCc1nnc(NC(=O)c2cccs2)s1	-40% (inactive)	
C(=N\Nc1ccc2ccccc2n1)/c1ccc2c(c1)OCO2		8.91 µM (active)
CCOC(=O)N1CCN(C(=O)COc2ccc(Cl)cc2C)CC1	-1.24% (inactive)	
CCOc1ccc(NC(=O)c2nc(SCC)ncc2Cl)cc1	7.38% (inactive)	
Cc1ccc(/C=C2/SC(=S)N(CCC(=O)NCCCN3CCOCC3)C2=O)cc1		inactive
O=C(Nn1cc(C(=O)N2CCN(c3ccccc3F)CC2)c2ccccc2c1=O)c1cnccn1		14.1 µM (active)
C/C(CCc1ccccc1)=N\NC(=O)c1ccc(CN2CCOCC2)cc1	-42.7% (inactive)	
c1ccc(-c2noc(-c3cccs3)n2)nc1		1.26 µM (active)
CCNC(=S)N(CCc1c(C)[nH]c2ccc(C)cc12)Cc1ccco1		11.2 µM (active)
COC(=O)Nc1nc2ccc(Sc3ccccc3)cc2[nH]1		inactive and 6.31 µM (active)
O=c1[nH]c(-c2cccs2)nc2ccccc12	33.6% (inactive)	
CCCn1c(C(O)c2ccc(OCC)cc2)nc2ccccc21 (configuration not stated)	-25.6% (inactive)	
Cc1ccnc(-n2sc3ccccc3c2=O)n1		11.2 µM (active)
CC(C)CC(=O)Nc1nnc(S(=O)(=O)N(C)c2ccc(Cl)cc2)s1	4.6% (inactive)	
O=C(CCn1c(=S)[nH]c2cc3c(cc2c1=O)OCO3)NCc1ccc(Cl)cc1	-16.6% (inactive)	
O=C(Cc1cccs1)Nc1nnc(C2CC2)s1	17.9% (inactive)	
COc1ccc(CNC(=O)C2CCN(C(=O)c3ccco3)CC2)cc1	-27.8% (inactive)	

Compound	activity change, negative = inhibition	Potency
COc1ccc(N2CCC(N3CCN(C)C(CCO)C3)CC2)cc1 (configuration not stated)	-13.7% (inactive)	
O=C(CN1C(=O)COc2ccc(Cl)cc21)Nc1ccc(N2CCOCC2)cc1	-16.7% (inactive)	
COc1ccc([N+](=O)[O-])cc1NCC(=O)c1ccc(C)cc1	12.3% (inactive)	
CN(C)N1C(N)=C(C#N)C(c2ccc(Br)cc2)C2=C1CCCC2=O (configuration not stated)	3.08% (inactive)	
COc1ccc(NC(=S)NCC2CCN(c3ccc(OC)cc3)C2)cc1 (configuration not stated)		3.16 µM (active)
Cc1ccc(CC2S/C(=C(/C#N)C(=O)N3CCOCC3)N(c3ccccc3)C2=O)cc1 (configuration not stated)	8.39% (inactive)	
CC1CCCCC1NC(=O)CCS(=O)(=O)c1ccc2c(c1)NC(=O)CO2 (configuration not stated)	-15.6% (inactive)	
CCc1ccccc1NC(=O)NCCN1CCCCC1	8.95% (inactive)	
CN(C(=O)c1ccno1)c1nnc(-c2cccnc2)s1	7.53% (inactive)	
Cc1cccc(C(=O)N2CCCN(C(=O)c3cccc(C)c3)CC2)c1	14.8% (inactive)	
Cc1[nH]c(C)c(S(=O)(=O)N2CCN(c3cccc(C(F)(F)F)c3)CC2)c1C(=O)N1CCCC1	-17.9% (inactive)	
COc1ccc(-c2nnc(SCC(=O)NC3CCCCC3)o2)cc1OC	-18.5% (inactive)	
S=C(NCCCc1ccccc1)Nc1ccc(Br)cc1		8.91 µM (active)
COc1ccc(C(=O)N2CCCN(C)CC2)c(OC)c1	21.7% (inactive)	
CC(C)OC(=O)c1ccc(COc2ccc3ccc(=O)oc3c2)o1	3.55% (inactive)	
O=C(COC(=O)c1ccccc1)Nc1ccccc1Sc1ccccc1	-2.28% (inactive)	
O=C(Nc1cccc2cccnc12)c1cccc(Cl)c1	0.831% (inactive)	
CSc1ccccc1NC(=O)Cc1ccc(Br)cc1	-7.65% (inactive)	
CC(C)c1ccc(C(=O)OC2CCOC2=O)cc1 (configuration not stated)	-21.9% (inactive)	
Cc1ccc(-n2[nH]c(C)c(/C=N/NC(=O)c3cccc([N+](=O)[O-])c3)c2=O)cc1C		1.12 µM (active)
CCc1ccc(NC(=O)CN2C(=O)COc3ccc(S(=O)(=O)N4CCCC4)cc32)cc1	14.7% (inactive)	

From PubChem BioAssay AID2551 (National Center for Advancing Translational Sciences (NCATS), 2010)
